# Measured values reported in the OligoGym collection.
# Molecular target: VWA3A
# Assay: pooled miR-30 sensor sort-seq; sequence = guide strand
# Conditions: shRNA
# Also: reference of the scale not given here.
row,Sequence,sensor-assay potency score (higher = more potent)
1,TTGGTGTTTGTCTTTGTCCTTG,-0.376
2,TTAGCTGAAGTGTCTTTGGTTT,-0.499
3,TTTAGGACAAGGCTGCAGCTTG,-0.774
4,TTCACATCTCTTTTCTCCCTGA,0.334
5,TCGAGCAGTACAACCACCCTTT,0.012
6,TTCTGCATCATTTTTCTTCTGG,0.433
7,TTCAGCTGGAGGTCGCAGCCGC,-0.797
8,TTTCACATCTCTTTTCTCCCTG,0.76
9,TAAATTGTTGTGACTCACGGGA,0.0538
10,TACATCCGCATAGCTCTGCTGA,-0.863
11,TAGTGCTCCATCTTTGGGCTGT,0.398
12,TGAATGTTCTTCACTGTCCCGT,-0.182

# Molecular target: WBSCR16
# Assay: as above
# Conditions: shRNA
row,Sequence,sensor-assay potency score (higher = more potent)
1,TTTAACACTGCACAGCCCGTGC,-0.959
2,ATAGACTTCTCCTTTATCCGTC,0.592
3,TTTCGTAACATCCGCAGTCTTA,-0.626
4,AATCTTTTGGTCCAGCTCCAGG,-1.82
5,TCATTTTCGACCACCTTTCTTC,0.23
6,TTTTGGTCCAGCTCCAGGCGAT,-1.09
7,TTAGCCTCGATTCTCTTCCTGA,-0.0373
8,TTCTTAACTTTTCCAAGCCAGG,-1.27
9,TTCTGGGTTGAACTCCGTCAAG,-1.57
10,TTATCCGTCAGGAACAGACTAT,-0.761
11,TAGACTTCTCCTTTATCCGTCA,-0.137
12,TATTGTAGTGACCCAGACCTGT,-0.394

# Molecular target: WDFY1
# Assay: as above
# Conditions: shRNA
row,Sequence,sensor-assay potency score (higher = more potent)
1,TTGAGGGTTGTGATGACTGAAC,-1.35
2,TTTCACTACACATTAGCTGTTC,0.757
3,TAACTTGAGCGCTTGCTGCTGC,0.171
4,TTGACCACTGTCTCTTTTCAGC,-0.843
5,TTGATCGCCTCCTTAAACCTTT,-0.0804
6,TATAAAACAAATTTAGTCCTTT,0.214
7,TCTTTCACTACACATTAGCTGT,-0.731
8,TAACAAGAATCACAAACCCGGA,-0.759
9,TTCCACACTGCAATTCCGCCGT,-0.441
10,TTCTCTGCTAACATCCATGTTC,-0.775
11,TTCATCTTTGATGGAGTCGTAA,-0.712
12,TTTCTTCTCTTCCTCATCCTGG,-0.185

# Molecular target: WDR33
# Assay: as above
# Conditions: shRNA
row,Sequence,sensor-assay potency score (higher = more potent)
1,TTGAGGACCAGAACTACCTTGT,0.395
2,TTTACTTCCTGAAACAACTAAC,-1.04
3,TTCAATTTTAAGTTGCTCCAGA,0.632
4,TACATCTCTAACATATTGCAAA,-1.19
